Bioassay records: PubChem BioAssay, National Center for Advancing Translational Sciences (NCATS)
HPGD block = HPGD (human) dehydrogenase inhibition. purified HPGD, NADH fluorescence kinetic, PGE2 substrate. Potency, µM, without a hit: top-dose activity change, negative = inhibition, actives largely listed as inhibitors. AID 894. hit rate 4.3% among 150,000; note: potency is the fitted concentration of half-maximal effect
Target sequence (P15428 whole entry, looked up): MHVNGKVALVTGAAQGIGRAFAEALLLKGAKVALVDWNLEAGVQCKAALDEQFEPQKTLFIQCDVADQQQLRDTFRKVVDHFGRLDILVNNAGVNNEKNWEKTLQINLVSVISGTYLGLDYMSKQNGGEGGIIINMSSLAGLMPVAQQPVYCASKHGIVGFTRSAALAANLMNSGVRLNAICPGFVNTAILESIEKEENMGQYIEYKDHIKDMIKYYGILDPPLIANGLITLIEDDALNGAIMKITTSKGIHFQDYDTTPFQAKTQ
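NADH formation kinetics: reaction with 30 uM PGE2 and 1 mM NAD+ (final), 20 nM enzyme, Tris-HCl pH 8 with Tween 20, after 15 min compound preincubation at room temperature. Fluorescence change, last versus first of five reads.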
PNC inhibitor = blocks assembly of the perinucleolar compartment; PC3M PTB-GFP, PNC prevalence imaging, 16 h; hits give low values; activity change (PNC), negative = inhibition, % at 10 µM; hit rate 3.1% among 140,000; AID 2417;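 active = readout at or below -70, meaning at least 70% loss of cells showing the perinucleolar compartment, a nuclear body marking cancer cells; inconclusive = readout between -30 and a set limit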;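 note: plate controls were DMSO wells for no effect and camptothecin positive control wells for full effect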
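Read-out is percentage of cells bearing a perinucleolar compartment, from automated 20x imaging of fixed, Hoechst-stained PC3M PTB-GFP cells. Cells were seeded 4 h, then exposed 16 h to compound (23 nl of library stock) in duplicate plates.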
ALDH1A1 inh = blocks purified human ALDH1A1 activity. Purified ALDH1A1, NADH fluorescence, propionaldehyde substrate. AID 1030. hit rate 7.3% among 220,000. Potency, µM (titrated, usually from 75.3 µM), without a hit: top-dose activity, negative = inhibition, most hits filed as inhibitors. P00352;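 note: potency is the fitted concentration of half-maximal effect; plate controls were no enzyme wells and a reference inhibitor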
* marks the source's active call; other numbers are inactive results; [ ] = another dose, or the depositor's remark. A selection: hits, their analogues and other compounds. The true share with any hit is near 11%. Unless noted, calls come from the whole dose curve; as a rule, active = well fitted inhibition curve with a large enough effect (not every such curve was filed as active); inconclusive = small, poorly fitted or top-dose-only effect, or another doubt; inactive = no such curve, though single readings can be large or run the other way. Unless noted, % is set by controls: 0 for no effect and ±100 for the full control effect.

For Clc1ccc(-c2nnc3n2CCCC3)cc1Cl the results were HPGD block 32µM*, PNC inhibitor 97 and ALDH1A1 inh -5%.
O=S(=O)(NCc1ccccn1)c1ccc(Cl)s1 was read as ALDH1A1 inh -3%.
`O=C(CSc1c[nH]c2ccccc12)NCC1CCCO1` (stereo unspecified) gave HPGD block 4µM*, PNC inhibitor inconclusive and ALDH1A1 inh -5%.
`CC(=O)N1CCC2(CC1)CCN(C(=O)Nc1cccc(C#N)c1)CC2` gave HPGD block -1% and ALDH1A1 inh -3%.
For O=C1c2nc3ccccn3c2C(=O)N1Cc1ccccc1 the results were HPGD block inconclusive, PNC inhibitor 29 and ALDH1A1 inh 18µM*.
For CN(Cc1ccccc1)C(=O)c1ccc2c(c1)OCCO2 the results were HPGD block 14µM*, PNC inhibitor -27 and ALDH1A1 inh inconclusive.
N#Cc1c(N)sc(=S)c2c1CCCC2 was read as HPGD block -11%, PNC inhibitor 26 and ALDH1A1 inh inconclusive.
For CCOC(=O)c1sc(N2N=C(C)/C(=C\c3ccc(OCC(=O)OC)cc3)C2=O)nc1C the results were HPGD block 28µM*, PNC inhibitor 12 and ALDH1A1 inh 14µM*.
c1coc(-c2nnc3n2C2(CCCC2)Cc2ccccc2-3)c1 was read as HPGD block -1%, PNC inhibitor -2 and ALDH1A1 inh 12%.
COc1ccccc1CN1CCC2(CC1)CCN(C(C)=O)CC2 was read as HPGD block -7% and ALDH1A1 inh 1%.
For CCOC(=O)N1CCN(C(=S)NC)CC1 the results were HPGD block -12%, PNC inhibitor 55 and ALDH1A1 inh 5%.
Cc1[nH]c2ccccc2c1C(=O)Cn1c(=O)oc2ccccc21 was read as HPGD block -1%, PNC inhibitor 7 and ALDH1A1 inh 2%.
Screening CC(=O)Nc1ccc(C(C#N)c2ccccc2)cc1 (stereo unspecified) returned ALDH1A1 inh 14µM*.
`Cc1ccc(CN2C(=O)c3ccccc3C2C(=O)NCc2cccnc2)cc1` (stereo unspecified) gave HPGD block -6%, PNC inhibitor 25 and ALDH1A1 inh -15%.
CCOc1ccc(C2CC(=O)c3c([nH]c(C(=O)OC)c3C)C2)cc1OC (stereo unspecified) was read as HPGD block -5%, PNC inhibitor -19 and ALDH1A1 inh 3%.
Cc1nc2c(=O)n(-c3ccc(F)c(Cl)c3)nc(C)c2s1 was read as ALDH1A1 inh -1%.
`CCN1CCCC1CNC(=O)C(=O)Nc1ccccc1OC` (stereo unspecified) gave HPGD block -7%, PNC inhibitor 26 and ALDH1A1 inh 8%.
Screening COc1ccc(CNC(=S)Nc2cc(C)cc(C)c2)cc1 returned HPGD block -10%, PNC inhibitor -7 and ALDH1A1 inh 1%.
Screening Cc1c(C(=O)O)sc2nc(CSc3nnc(-c4ccc(F)cc4)n3C)[nH]c(=O)c12 returned ALDH1A1 inh 19µM*.
O=C(c1cc(-c2ccc(O)cc2)on1)N1CCc2ccccc2C1 was read as HPGD block 13µM*, PNC inhibitor 14 and ALDH1A1 inh inconclusive.
C=CCn1c(O)c(N=NC(=O)c2ccccc2NS(=O)(=O)c2cccs2)c2ccccc21 was read as PNC inhibitor 5 and ALDH1A1 inh 4.5µM*.
Screening O=C(c1csnn1)N1CCC2(CCCN(Cc3ccccc3)C2)CC1 returned HPGD block -6% and ALDH1A1 inh 0%.
For C=CCOC(=O)NC(CC(=Nc1ccc(OC)cc1)C(=O)OC)c1ccccc1 (stereo unspecified) the results were HPGD block -18% and ALDH1A1 inh inconclusive.
For Cc1cccnc1Sc1c([N+](=O)[O-])ncn1C the results were HPGD block -8%, PNC inhibitor 38 and ALDH1A1 inh 16µM*.
`CCOC(=O)N1CCN(C(=O)c2csc3c2CCCCC3)CC1` gave HPGD block -17%, PNC inhibitor inconclusive and ALDH1A1 inh inconclusive.
O=C1C(NS(=O)(=O)c2cccs2)=C(N2CCN(c3ccccc3)CC2)C(=O)c2ccccc21 was read as HPGD block -25%, PNC inhibitor inconclusive and ALDH1A1 inh 3.5µM*.
Screening COc1cccc(N2CCN(C3C4CC5CC(C4)CC3C5)CC2)c1 (stereo unspecified) returned HPGD block -5%, PNC inhibitor inconclusive and ALDH1A1 inh inconclusive.
For [N-]=[N+]=NC[C@@H]1O[C@@H](n2cnc3c(N)ncnc32)[C@@H]2O[C@@H]21 the results were HPGD block -6% and ALDH1A1 inh -5%[13.5 µM].
Screening O=Cc1ccc(CO)o1 returned HPGD block -10% and ALDH1A1 inh inconclusive.
`N=C1C(c2ccccc2)=C(O)CN1c1cccc(S(=O)(=O)Nc2cccc(C(F)(F)F)c2)c1` gave HPGD block -12%, PNC inhibitor 47 and ALDH1A1 inh 2%.
`COc1ccccc1CNc1ccnc(-c2ccc(C(=O)N(C)C)cc2)n1` gave ALDH1A1 inh -5%.
Screening CCCOC(=O)c1c(N)sc(C(=O)OCC)c1C returned HPGD block -14%, PNC inhibitor -14 and ALDH1A1 inh -2%.
Screening COc1ccc(N2COC3c4cccc5cccc(c45)C32)cc1 (stereo unspecified) returned HPGD block -20%, PNC inhibitor 11 and ALDH1A1 inh 19µM*.
Screening CC(=O)OC1CC[C@]2(C)C(=CCC3C4CCC(C(C)CCCC(C)C)[C@]4(C)CCC32)C1 (stereo partly specified) returned HPGD block -1% and ALDH1A1 inh 1%.
Screening O=C1/C(=C/c2cccnc2)Oc2cc(OS(=O)(=O)c3ccccc3)ccc21 returned HPGD block inconclusive, PNC inhibitor -16 and ALDH1A1 inh 3.2µM*.
For COC(=O)N[C@@H](CCc1ccccc1)[C@]1(C(C)=O)CCCC1=O the results were HPGD block -11% and ALDH1A1 inh -2%.
For CN(C)c1ccc(Nc2nc(N)c([N+](=O)[O-])c(N3CCOCC3)n2)cc1 the results were HPGD block -10%, PNC inhibitor inconclusive and ALDH1A1 inh -42%.
Screening NC1=C(O)C(=O)[C@H](c2c[nH]c3ccc(OCc4ccccc4)cc23)O1 returned HPGD block -7% and ALDH1A1 inh -6%[13.5 µM].
Screening O=C(CCN1C(=O)c2ccccc2S1(=O)=O)Nc1ccccc1 returned ALDH1A1 inh -8%.
`Cc1cc(S(=O)(=O)Nc2ccccc2C(=O)O)ccc1Cl` gave HPGD block -9%, PNC inhibitor -117* and ALDH1A1 inh 12%.
CCOC(=O)COn1c(=O)c(-c2ccc(OC)c(OC)c2)[n+]([O-])c2ccccc21 was read as HPGD block -25%, PNC inhibitor 338 and ALDH1A1 inh 35µM*.
CC1CCC2C(C)(C)C3CC12CC[C@]3(C)O (stereo partly specified) was read as HPGD block -8% and ALDH1A1 inh inconclusive.
For CCCOc1c(Br)cc(C(N)=O)cc1OCC the results were ALDH1A1 inh 9%.
`Cc1ccccc1Nc1nc(-c2sc(NC(=O)c3ccc([N+](=O)[O-])cc3)nc2C)cs1` gave HPGD block -23%, PNC inhibitor 24 and ALDH1A1 inh inconclusive.
`COC(=O)C1=C(C)NC(=O)/C1=C\c1cc(C)n(-c2ccccc2C)c1C` gave HPGD block -13%, PNC inhibitor -19 and ALDH1A1 inh inconclusive.
COc1ccc(NC(=O)CCCN2C(=O)/C(=C\c3ccco3)SC2=S)cc1 was read as HPGD block -19%, PNC inhibitor -21 and ALDH1A1 inh 25µM*.
